Measurements taken from the supplement of paper PMC8728848.
About 410 targets per protein were measured; listed, in parts, are those with the strongest signals and a random draw of the rest.

Columns and labels:
Assay in all cases: glycan array binding signal (z-score within array); higher = stronger binding
Conditions in all cases: glycan notation: IUPAC condensed, linker removed
[1] = target: Fuc(a1-2)Gal(b1-3)GlcNAc6S
Summary of the method: (§1)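 From the Consortium for Functional Glycomics database, 3228 arrays were curated, keeping only those whose protein sequence was available. Binding is given as a within-array Z-score averaged across arrays sharing a protein sequence and across linkers. Negative Z-scores can be read as non-binding.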

[2] = target: Fuc(a1-2)Gal(b1-3)[Fuc(a1-4)]GlcNAc(b1-3)[Fuc(a1-3)[Gal(b1-4)]GlcNAc(b1-6)]Gal(b1-4)Glc
Summary of the method: as §1

[3] = target: Fuc(a1-2)Gal(b1-4)GlcNAc(b1-6)GalNAc
Summary of the method: as §1

[4] = target: Fuc(a1-2)Gal(b1-4)[Fuc(a1-3)]GlcNAc
Summary of the method: as §1

[5] = target: Fuc(a1-2)[Gal(a1-3)]Gal(b1-3)GlcNAc
Summary of the method: as §1

[6] = target: Fuc(a1-2)[Gal(a1-3)]Gal(b1-3)GlcNAc(b1-3)GalNAc
Summary of the method: as §1

[7] = target: Fuc(a1-2)[Gal(a1-3)]Gal(b1-4)GlcNAc
Summary of the method: as §1

[8] = target: Fuc(a1-2)[GalNAc(a1-3)]Gal(b1-4)GlcNAc(b1-2)Man
Summary of the method: as §1

[9] = target: Fuc(a1-2)[GalNAc(a1-3)]Gal(b1-4)GlcNAc(b1-3)GalNAc
Summary of the method: as §1

[10] = target: Fuc(a1-2)[GalNAc(a1-3)]Gal(b1-4)GlcNAc(b1-6)GalNAc
Summary of the method: as §1

[11] = target: Fuc(a1-2)[GalNAc(b1-3)]Gal
Summary of the method: as §1

[12] = target: Fuc(a1-3)[Gal(b1-4)]GlcNAc(b1-2)Man
Summary of the method: as §1

[13] = target: Gal(a1-3)Gal(b1-3)GlcNAc
Summary of the method: as §1

[14] = target: Gal(a1-3)Gal(b1-3)GlcNAc(b1-2)Man(a1-3)[Gal(a1-3)Gal(b1-3)GlcNAc(b1-2)Man(a1-6)]Man(b1-4)GlcNAc(b1-4)GlcNAc
Summary of the method: as §1

[15] = target: Gal(a1-3)Gal(b1-4)GlcNAc(b1-6)GalNAc
Summary of the method: as §1

[16] = target: Gal(b1-3)GlcNAc(a1-6)Gal(b1-4)GlcNAc
Summary of the method: as §1

[17] = target: Gal(b1-3)GlcNAc(b1-3)Gal(b1-4)Glc
Summary of the method: as §1

[18] = target: Gal(b1-3)GlcNAc(b1-6)GalNAc
Summary of the method: as §1

[19] = target: Gal(b1-3)[Fuc(a1-4)]GlcNAc(b1-3)Gal(b1-3)[Fuc(a1-4)]GlcNAc
Summary of the method: as §1

[20] = target: Gal(b1-3)[Neu5Ac(a2-6)]GlcNAc(b1-4)Gal(b1-4)Glc
Summary of the method: as §1

[21] = target: Gal(b1-4)GalNAc(b1-3)[Fuc(a1-2)]Gal(b1-4)GlcNAc
Summary of the method: as §1

[22] = target: Gal(b1-4)GlcNAc(b1-2)[Gal(b1-4)GlcNAc(b1-6)]Man(a1-6)[GlcNAc(b1-4)][Gal(b1-4)GlcNAc(b1-2)[Gal(b1-4)GlcNAc(b1-4)]Man(a1-3)]Man(b1-4)GlcNAc(b1-4)[Fuc(a1-6)]GlcNAc
Summary of the method: as §1

[23] = target: Gal(b1-4)GlcNAc(b1-3)Gal(b1-4)GlcNAc(b1-2)Man(a1-3)[Gal(b1-4)GlcNAc(b1-3)Gal(b1-4)GlcNAc(b1-2)Man(a1-6)]Man(b1-4)GlcNAc(b1-4)GlcNAc
Summary of the method: as §1

[24] = target: Gal3S(b1-4)Glc
Summary of the method: as §1

[25] = target: Gal3S(b1-4)[Fuc(a1-3)]GlcNAc6S
Summary of the method: as §1

[26] = target: Gal6S(b1-4)GlcNAc6S
Summary of the method: as §1

[27] = target: GalNAc(a1-3)Gal
Summary of the method: as §1

[28] = target: GalNAc(b1-3)Gal
Summary of the method: as §1

[29] = target: GalNAc(b1-3)Gal(a1-4)Gal(b1-4)GlcNAc
Summary of the method: as §1

[30] = target: GalNAc(b1-3)Gal(a1-4)Gal(b1-4)GlcNAc(b1-3)Gal(b1-4)Glc
Summary of the method: as §1

[31] = target: GalNAc(b1-3)Gal(a1-6)Gal(b1-4)Glc
Summary of the method: as §1

[32] = target: GalNAc3S(b1-4)GlcNAc
Summary of the method: as §1

[33] = target: GlcNAc(a1-4)Gal(b1-3)GlcNAc
Summary of the method: as §1

[34] = target: GlcNAc(a1-4)Gal(b1-4)GlcNAc(b1-3)Gal(b1-4)GlcNAc
Summary of the method: as §1

[35] = target: GlcNAc(b1-2)Man(a1-3)[GlcNAc(b1-2)Man(a1-6)]Man(b1-4)GlcNAc(b1-4)GlcNAc
Summary of the method: as §1

[36] = target: GlcNAc(b1-3)Gal
Summary of the method: as §1

[37] = target: GlcNAc(b1-6)GalNAc
Summary of the method: as §1

[38] = target: Man(a1-2)Man(a1-3)[Man(a1-2)Man(a1-6)]Man(a1-6)[Man(a1-2)Man(a1-2)Man(a1-3)]Man
Summary of the method: as §1

[39] = target: Man(a1-3)[Man(a1-6)]Man(a1-6)[Man(a1-3)]Man(b1-4)GlcNAc(b1-4)GlcNAc
Summary of the method: as §1

[40] = target: Neu5Ac(a2-3)Gal(b1-3)GalNAc(b1-3)Gal(a1-4)Gal(b1-4)Glc
Summary of the method: as §1

[41] = target: Neu5Ac(a2-3)Gal(b1-3)[Fuc(a1-4)]GlcNAc(b1-3)Gal(b1-3)[Fuc(a1-4)]GlcNAc
Summary of the method: as §1

[42] = target: Neu5Ac(a2-3)Gal(b1-4)Glc
Summary of the method: as §1

[43] = target: Neu5Ac(a2-3)Gal(b1-4)GlcNAc(b1-2)Man(a1-3)[Neu5Ac(a2-3)Gal(b1-4)GlcNAc(b1-2)Man(a1-6)]Man(b1-4)GlcNAc(b1-4)[Fuc(a1-6)]GlcNAc
Summary of the method: as §1

[44] = target: Neu5Ac(a2-3)Gal(b1-4)GlcNAc(b1-3)Gal
Summary of the method: as §1

[45] = target: Neu5Ac(a2-3)Gal(b1-4)GlcNAc(b1-3)Gal(b1-4)GlcNAc
Summary of the method: as §1

[46] = target: Neu5Ac(a2-3)Gal(b1-4)[Fuc(a1-3)]GlcNAc(b1-6)[Neu5Ac(a2-3)Gal(b1-3)]GalNAc
Summary of the method: as §1

[47] = target: Neu5Ac(a2-6)Gal(b1-4)GlcNAc(b1-2)[Neu5Ac(a2-6)Gal(b1-4)GlcNAc(b1-4)]Man(a1-3)[GlcNAc(b1-4)][Neu5Ac(a2-6)Gal(b1-4)GlcNAc(b1-4)Man(a1-6)]Man(b1-4)GlcNAc(b1-4)GlcNAc
Summary of the method: as §1

[48] = target: Neu5Ac(a2-8)Neu5Ac(a2-8)Neu5Ac(a2-3)[GalNAc(b1-4)]Gal(b1-4)Glc
Summary of the method: as §1

[49] = target: Neu5Ac(b2-6)GalNAc
Summary of the method: as §1

B1: Cohesin-mDCIR (Macaca mulatta) (protein)
chain: GLDDLDAVRIKVDTVNAKPGDTVRIPVRFSGIPSKGIANCDFVYSYDPNVLEIIEIEPGDIIVDPNPDKSFDTAVYPDRKIIVFLFAEDSGTGAYAITKDGVFATIVAKVKEGAPNGLSVIKFVEVGGFANNDLVEQKTQFFDGGVNVGDTTEPATPTTPVTTPTTTDDLDAASFQKYSQLLEKMTTKDLVHTTLECVKKNMTTEETAWSCCPKNWKPFSSNCYFISTESASWQKSEKDCARMEAHLLVINTREEQDFIFQNLQEESAYFVGLSDPEGQRHWQWVDRTPYNESSTFWHPHEPSDPDERCVVLNFRKTPKRWGWNDVHCIVHQRSVCEMMKIHLHHHHHH
[1]
  glycan array binding signal (z-score): -0.407
[2]
  glycan array binding signal (z-score): -0.151
[3]
  glycan array binding signal (z-score): 0.7
[4]
  glycan array binding signal (z-score): 0.229
[5]
  glycan array binding signal (z-score): 3.96
[6]
  glycan array binding signal (z-score): -0.241
[7]
  glycan array binding signal (z-score): -0.349
[8]
  glycan array binding signal (z-score): -0.101
[9]
  glycan array binding signal (z-score): -0.338
[10]
  glycan array binding signal (z-score): 5.37
[11]
  glycan array binding signal (z-score): 3.27
[12]
  glycan array binding signal (z-score): -0.274
[13]
  glycan array binding signal (z-score): 8.73
[14]
  glycan array binding signal (z-score): -0.246
[15]
  glycan array binding signal (z-score): 6.42
[16]
  glycan array binding signal (z-score): -0.186
[17]
  glycan array binding signal (z-score): -0.363
[18]
  glycan array binding signal (z-score): 3.16
[19]
  glycan array binding signal (z-score): 4.89
[20]
  glycan array binding signal (z-score): -0.388
[21]
  glycan array binding signal (z-score): -0.103
[22]
  glycan array binding signal (z-score): -0.425
[23]
  glycan array binding signal (z-score): 4.39
[24]
  glycan array binding signal (z-score): 5.11
[25]
  glycan array binding signal (z-score): 1.55
[26]
  glycan array binding signal (z-score): 0.096
[27]
  glycan array binding signal (z-score): 0.417
[28]
  glycan array binding signal (z-score): 2.45
[29]
  glycan array binding signal (z-score): 1.26
[30]
  glycan array binding signal (z-score): 0.862
[31]
  glycan array binding signal (z-score): 2.77
[32]
  glycan array binding signal (z-score): -0.436
[33]
  glycan array binding signal (z-score): -0.401
[34]
  glycan array binding signal (z-score): -0.366
[35]
  glycan array binding signal (z-score): -0.313
[36]
  glycan array binding signal (z-score): -0.352
[37]
  glycan array binding signal (z-score): 1.02
[38]
  glycan array binding signal (z-score): -0.438
[39]
  glycan array binding signal (z-score): -0.439
[40]
  glycan array binding signal (z-score): -0.388
[41]
  glycan array binding signal (z-score): -0.418
[42]
  glycan array binding signal (z-score): -0.444
[43]
  glycan array binding signal (z-score): -0.364
[44]
  glycan array binding signal (z-score): -0.377
[45]
  glycan array binding signal (z-score): -0.175
[46]
  glycan array binding signal (z-score): -0.363
[47]
  glycan array binding signal (z-score): -0.257
[48]
  glycan array binding signal (z-score): 0.263
[49]
  glycan array binding signal (z-score): -0.406
